Screens: PubChem BioAssay, National Center for Advancing Translational Sciences (NCATS)
Compounds with a hit are over-represented: about 5.3% of the library has one in this group of screens.
LASV entry inh: qHTS for Inhibitors of binding or entry into cells for Lassa Virus | Lassa virus pseudotype entry inhibition, cell reporter | Potency, µM (titrated, usually from 37.9 µM), for the others: at the highest dose activity change, negative = inhibition, hits mostly inhibitors | 1.2% of 300,000 active; calls by dose curve; tested in HEK293 cells; also: nearly all actives have a fitted effect of over 50% in size
MARV entry inh: qHTS for inhibitors of binding or entry into cells for Marburg Virus | 1.8% of 300,000 active | Potency, µM (doses to about 37.8 µM), for the others: at the top dose activity change, negative = inhibition, usual class: inhibitors | Marburg virus pseudotyped entry inhibition, cell reporter; calls by dose curve; tested in HEK293 cells
Vaccinia Venus: qHTS for Stage-Specific Inhibitors of Vaccinia Orthopoxvirus: Venus Reporter Primary qHTS | Potency, µM (series often up to 36.5 µM), without a hit: top-dose activity change, negative = inhibition, usual class: inhibitors | AID 720580, 2013 | Vaccinia virus Venus reporter expression, fluorescence | 0.46% of 330,000 active; calls by dose curve; tested in A549 cells; also: nearly all actives have a fitted effect of over 30% in size
Vaccinia mCherry: qHTS for Stage-Specific Inhibitors of Vaccinia Orthopoxvirus: mCherry Reporter Primary qHTS; Vaccinia virus mCherry reporter infection, fluorescence; Potency, µM (series often up to 36.5 µM), for the others: at the top dose activity change, negative = inhibition, actives largely listed as inhibitors; 0.63% of 310,000 active; AID 720579, 2013; calls by dose curve; tested in A549 cells; also: nearly all actives have a fitted effect of over 35% in size
HCV inhibitor: qHTS Assay for Inhibitors of Hepatitis C Virus (HCV); Huh7.5.1 HCVcc-Cre infection, luciferase reporter, 44 h; Potency, µM (series often up to 41.8 µM), without a hit: top-dose activity change, negative = inhibition, most hits filed as inhibitors; 3.4% of 340,000 active; active = well fitted inhibition curve with a large enough effect; inconclusive = small, poorly fitted or top-dose-only effect, or another doubt; inactive = no such curve, though single readings can be large or run the other way
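Reporter virus HCVcc-Cre (~0.5 moi) infects cells exposed to compound; seeding density 1,000 cells/well with 4 h settling beforehand. Luminescence, 15 sec read, taken 44 h post-infection following a 15 min RT substrate incubation.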
FMDV antiviral: High Throughput Screening for Foot and Mouth Disease Virus Antivirals; FMDV antiviral cell-based qHTS; Potency, µM (highest dose often 57.9 µM), without a hit: top-dose activity change, negative = inhibition, actives largely listed as inhibitors; 1.2% of 410,000 active; calls by dose curve; tested in HEK293T cells; also: read-out not given here; nearly all actives have a fitted effect of over 45% in size
* marks the source's active call; other numbers are inactive results; i = inactive; ? = inconclusive; · = no result shown; [ ] = dose if it differs, or a comment. % is scaled to controls: 0 for no effect and ±100 for the full control effect; potency is read from the fitted curve at half-maximal effect.

SMILES	LASV entry inh	MARV entry inh	Vaccinia Venus	Vaccinia mCherry	HCV inhibitor	FMDV antiviral
Cc1cc(C)c2c(n1)nn1c(NCCCN(C)C)cc(C)nc21	-9.1%	?	·	·	22.4µM*	2.1%
CN1CCN(c2nc3cc(C(F)(F)F)ccc3n3cccc23)CC1	?	8.91µM*	-21.4%	?	?	-17.1%
CC(=O)OCC1OC(n2cnc3c(Cl)nc(Cl)nc32)C(OC(C)=O)C1OC(C)=O (centres undefined)	·	·	3.6%	-1.8%	·	-22.7%
CCOC(=O)c1c(NC(=O)c2ccccc2Cl)sc2c1CCc1ccccc1-2	-9.7%	11.6%	-4.1%	-13.5%	7.94µM*	?
CCn1c2ccccc2c2cc(NC(=O)C3CCN(S(=O)(=O)c4cccs4)CC3)ccc21	-23.0%	0.5%	-15.7%	-6.4%	3.98µM*	·
CCOC(=O)c1csc(NC(=O)c2ccc3c(c2)OCCO3)n1	?	?	-24.7%	-12.2%	14.1µM*	-36.4%
CC(=O)c1c(C)[nH]c(C(=O)Nc2cc(C)cc(C)c2)c1C	6.6%	-2.2%	-19.9%	-28.8%	?	47.9%
Cc1ccc([N+](=O)[O-])cc1NC(=O)C[n+]1ccccc1	·	·	·	·	1.8%	-13.4%
CN(C)CC/C=C1/c2cc(F)ccc2CSc2ccc(F)cc21	?	?	-14.5%	-3.2%	?	-23.5%
CN(C)CCCN1CC(=O)N2[C@@H](Cc3c([nH]c4ccccc34)C2(C)C)C1=O	·	·	·	·	0.9%	-27.7%
Cc1ccc(S(=O)(=O)CC(=O)Nc2nc(C(C)(C)C)cs2)cc1	3.66µM*	2.1%	-7.4%	-12.7%	2.2%	-22.8%
CCn1cc(/C=C(\NC(=O)c2cc(OC)c(OC)c(OC)c2)C(=O)NCCCn2ccnc2)c2ccccc21	9.0%[46.1 µM]	?	7.8%	2.3%	·	-12.1%
CCCCCCCCCCn1ccc(=N)cc1	1.78µM*	?	?	?	22.4µM*	15.8µM*
CC(C)c1ccc(CN2CCC3(CCC(CNC(=O)c4ccn(C)n4)O3)CC2)cc1 (centres undefined)	·	·	-14.0%	-21.3%	·	-12.0%
CC(=O)c1ccc(NC(=O)c2cc(C3CC3)nc3c2c(C)nn3-c2ccc(C)cc2)cc1	6.3%[46.1 µM]	·	-0.3%	-6.2%	·	-15.4%
CCn1c2ccc(OC)cc2c2nc3ccccc3nc21	12.6%	18.4%	-24.8%	·	7.94µM*	0.0%
Cc1ccc(NC(=O)CN2CCC(Cc3ccccc3)CC2)cc1S(=O)(=O)N(C)C	·	·	·	·	11.2µM*	?
O=C(/C=C/c1ccccc1)N1CCOCC1	·	·	·	·	12.8%	15.4%
COC(=O)[C@]1(C)N[C@H](CN(C)C(C)=O)[C@@H]2C(=O)N(C)C(=O)[C@@H]21	·	·	6.8%	-4.7%	-3.6%	7.9%
COc1ccc2c(c1)nc(N)n2Cc1ccccc1	-11.4%	?	-15.6%	-6.2%	?	0.0%
N#CC(C#N)=C(Nc1ccc(F)cc1)SCc1cccc(Br)c1	?	?	?	?	5.01µM*	1.78µM*
N#CC1=C(N)OC2=C(CN(Cc3ccccc3)C/C2=C\c2cccnc2)C1c1cccnc1 (centres undefined)	-1.3%	-17.2%	-7.8%	·	2.9%	?
Cc1cc2c(nc1C)CCCN2C[C@H](O)CN1CCCc2nc(-c3ccc(Br)cc3)ccc21	·	1.7%[14.2 µM]	·	·	·	·
O=C(NCC1(N2CCOCC2)CCCCC1)c1cnn(-c2nccc(-c3ccco3)n2)c1C1CC1	·	·	-0.5%	-6.8%	·	3.4%
COc1cc(/C=C(/C#N)c2ccc(F)cc2)ccc1Oc1ccc([N+](=O)[O-])cn1	?	?	-21.1%	-27.1%	2.51µM*	?
O=C(/C=C/c1cc(Br)ccc1O)c1ccco1	·	·	-11.8%	?	?	?
Cc1cccc(NC(=O)c2ccc(S(=O)(=O)N3CCC(C)CC3)cc2)n1	2.0%	?	?	?	?	31.6µM*
OC1(c2cccc(C(F)(F)F)c2)CCN(c2ccc(-c3ccccc3)nn2)CC1	?	12.6%	-13.1%	-7.3%	?	50.5%
CC(C)C(=O)N1CCN(c2ccc(NC(=O)c3cccs3)cc2)CC1	-0.7%	-1.8%[46.1 µM]	-16.0%	i	-1.1%	-19.9%
